{"source": "PubChem BioAssay (EPA / NIEHS)", "note": "Records with an inconclusive call do not appear. Calls of active or inactive are those of the source. The calls were made as follows: active = hit-call score of the fitted dose curve at least 0.9, where 1 is the maximum; inconclusive = response in the unintended direction; inactive = score below 0.9."}
{"read-out": "xenobiotic metabolism (CYP2C9), CYP2C9 (gene 1559)", "test": "CLD_CYP2C9_6hr: CellzDirect (CLD) Gene Expression Assay for xenobiotic metabolism (CYP2C9) at 6 hours (AID 2283664)", "description": "CLD_6hr is a cell-based, multiplexed-readout assay that uses hepatocyte, a human liver primary cell, with measurements taken at 6 hours after chemical dosing in a 96-well plate.CLD_CYP2C9_6hr is one of 16 assay component(s) measured or calculated from the CLD_6hr assay. It is designed to make measurements of mRNA induction, a form of inducible reporter, as detected with chemiluminescence signals by Quantitative Nuclease Protection Assay (qNPA) technology.Data from the assay component CLD_CYP2C9_6hr was analyzed at the endpoint, CLD_CYP2C9_6hr, in the positive analysis fitting direction relative to DMSO as the negative control and baseline of activity. Using a type of inducible reporter, gain-of-signal activity can be used to understand changes in the reporter gene as they relate to the gene CYP2C9. Furthermore, this assay endpoint can be referred to as a primary readout. To generalize the intended target to other relatable targets, this assay endpoint is annotated to the cyp intended target family, where subfamily is xenobiotic metabolism.\nHuman hepatocyte cultures were treated daily for two consecutive days with fresh dosing solutions containing appropriate concentrations of the 320 ToxCast chemicals (chemical identities were blinded to CellzDirect and other ToxCast collaborators), vehicle control (0.2% DMSO), and positive control inducers as summarized in Table 1. Due to the large number of treatment groups and chemicals examined, the ToxCast chemicals were divided into two groups (spanning two independent cultures of hepatocytes from separate donor preparations (Hu778: ToxCast plates 1 and 2; Hu776: ToxCast plates 3 and 4). Each preparation of human hepatocyte cultures was treated with respective vehicle control, medium only control, set of six positive controls/reference chemicals for the five hepatic receptor pathways, and a subset of eight of the ToxCast chemicals (indoxacarb, pyrithiobac-sodium, norflurazon, cyhalofop-butyl, methomyl, thiram, acetochlor, and propiconazole). These replicate data, coupled with internal replicates designed within the blinded ToxCast chemical library, provided additional data to evaluate interindividual differences between hepatocyte preparations and their potential impact on chemical profiles.Cell morphology and integrity were evaluated using phase-contrast microscopy as an indicator of hepatocyte cell health (Tyson & Green, 1987). Cultures for each treatment group (i.e., media, vehicle [0.2% DMSO], positive control inducers [multiple concentrations], and the ToxCast chemicals [multiple concentrations]) were observed and cell morphology was assessed relative to vehicle control cultures at each harvest time point (0, 6, 24, or 48 h). […] Images were evaluated at the conclusion of the study to assess changes in cell integrity and account for the effects of chemical exposure on uncharacteristic changes in concentration-dependent gene expression profiles. The results from these determinations of apparent cytotoxicity were annotated (yes/no) alongside the corresponding qNPA data for reference.At the conclusion of each treatment period, hepatocyte cultures (96-well) were washed with 1 volume of HBSS, lysed by addition of 25 ul ArrayPlate lysis buffer (HTG, Tucson, AZ), and 70 ul/well of Denaturation Oil, denatured by incubation at 95C for 10 min, and frozen at approximately -70C until analysis by nuclease protection assay (qNPA) (Roberts et al., 2007). For qNPA analysis, cell lysates were thawed at 50C for approximately 30 min, qNPA probes were added, and samples were incubated at 95C for 10 min to begin the detection process by denaturing the target RNA, dissociating the duplexes and secondary structure hybridization. At the conclusion of the hybridization period, S1 nuclease reagent was added to each sample to digest all nonprotected nucleotides at 50C for 60-90 min. […]"}
{"smiles": "CCCCOC(=O)[C@@H](C)Oc1ccc(Oc2ccc(C(F)(F)F)cn2)cc1", "outcome": "inactive"}
{"smiles": "CC(C)(c1ccc(O)cc1)c1ccc(O)cc1", "outcome": "inactive"}
{"smiles": "COC(=O)c1ccccc1S(=O)(=O)NC(=O)Nc1nc(OC(F)F)cc(OC(F)F)n1", "outcome": "inactive"}
{"smiles": "CCCN(CCC)C(=O)SCC", "outcome": "inactive"}
{"smiles": "COCCO", "outcome": "inactive"}
{"smiles": "N#CSCSc1nc2ccccc2s1", "AC50": "36.1 µM (active)"}
{"smiles": "CC(C)(C)[C@@H](O)[C@@H](Cc1ccc(Cl)cc1)n1cncn1", "outcome": "inactive"}
{"smiles": "CCOC(=O)COc1cc(-n2ncc(C(F)(F)F)c(C)c2=O)c(F)cc1Cl", "outcome": "inactive"}
{"smiles": "COc1nc(C)nc(NC(=O)NS(=O)(=O)c2ccccc2OCCCl)n1", "outcome": "inactive"}
{"smiles": "CCCCCOC(=O)COc1cc(N2C(=O)C3=C(CCCC3)C2=O)c(F)cc1Cl", "outcome": "inactive"}
{"smiles": "CCCCC(CC)CN1C(=O)C2C3C=CC(C3)C2C1=O", "note": "(stereo not drawn)", "outcome": "inactive"}
{"smiles": "C#CCOC(=O)[C@@H](C)Oc1ccc(Oc2ncc(Cl)cc2F)cc1", "outcome": "inactive"}
{"smiles": "CC1(C)C(C=C(Cl)Cl)C1C(=O)OCc1cccc(Oc2ccccc2)c1", "note": "(stereo not drawn)", "outcome": "inactive"}
{"smiles": "CCC(O)=C1C(=O)CC(C(=O)O)CC1=O", "note": "(stereo not drawn)", "outcome": "inactive"}
{"smiles": "CCCOC(=O)NCCCN(C)C", "outcome": "inactive"}
{"smiles": "S=C(S)NCCNC(=S)S.[Mn+2].[S-]C([S-])=NCCN=C([S-])[S-].[Zn+2]", "outcome": "inactive"}
{"smiles": "CCOC(=O)C(C)Oc1ccc(Oc2cnc3cc(Cl)ccc3n2)cc1", "note": "(stereo not drawn)", "outcome": "inactive"}
{"smiles": "COC(=O)CSc1cc(N=c2sc(=O)n3n2CCCC3)c(F)cc1Cl", "outcome": "inactive"}
